# Source: ChEMBL document CHEMBL1157539, “Thousands of chemical starting points for antimalarial lead identification” (Nature, 2010)
# Tested on: Plasmodium falciparum
# Assay: GSK_TCMDC: Inhibition of Plasmodium falciparum 3D7 in whole red blood cells, using parasite LDH activity as an index of growth. Test compounds present at 2uM
# Format: functional
row,Compound,Inhibition [%]
1,FC(F)(F)c1ccc(/C=C/c2cncnc2Nc2ccc3[nH]c(Cc4ccccc4)nc3c2)cc1,100
2,COc1cc(CN=C(S)NN=C(C)c2ccccn2)cc(OC)c1OC,99
3,Cc1noc(C)c1-c1ccc2c(Nc3nccc4ccccc34)c(C(N)=O)cnc2c1,100
4,Cc1noc(C)c1-c1cccc(CNCc2cccc(-c3ccc(-c4nc5cccc(C)c5[nH]4)s3)c2)c1.O=C(O)C(F)(F)F,100
5,Cl.N#Cc1ccc(NC(=O)Nc2ccc3c(c2)CCN(C2CCC2)CC3)cc1,96
6,Br.CC(CCON1C(N)=NC(N)=NC1(C)C)c1ccc(Cl)c(Cl)c1 (stereo not given),98
7,CCCCCNc1nc2nc(N)nc(N)c2nc1-c1ccccc1.Cl,91
8,COc1cccc(C(O)CNc2ccnc(Nc3ccc(Cl)cc3)n2)c1 (stereo not given),99
9,CC(C)CNCc1cccc(-c2ccc(CN(C(=O)NCCc3ccccc3)C3CCN(Cc4ccccc4)CC3)cc2)c1.O=C(O)C(F)(F)F,98
10,COc1ccc(-n2ccnc2SCC(=O)Nc2cc(Cl)ccc2OC)c(OC)c1,96
11,COC(=O)c1cc2cccc(NC[C@@H](C)NC[C@H](O)c3cccc(Cl)c3)c2[nH]1,98
12,O=C(O)C(F)(F)F.O=[N+]([O-])c1cccc(CNCC2CCN(Cc3ccc(Cl)c(Cl)c3)CC2)c1,100
13,Cc1ncc(CN2CCC(C(=O)Nc3ccc(-c4nc5ccccc5o4)cc3)CC2)s1,82
14,COc1ccccc1CCNC(=O)c1cnc(N2CCN(c3ccncc3)CC2)c(Cl)c1.O=C(O)C(F)(F)F,98
15,O=C(NCCN1CCCC1)N1CCCN(c2ncnc3cc(-c4ccc(F)cc4)sc23)CC1.O=C(O)C(F)(F)F,81
16,Cc1nc(-c2cccc3c(NC(=O)N4CCc5cc6nccc(N7CCN(C)CC7)c6cc54)cccc23)no1.Cl,100
17,COC(=O)[C@@H](NC(=O)[C@H](Cc1ccc(OC)c(OC)c1)Nc1ccc(C#N)c2ccccc12)c1ccc(O)cc1.O=C(O)C(F)(F)F,100
18,CCOC(=O)c1ccc(NC(=O)Nc2ccc(-c3ccc(-c4nc5cccc(C)c5[nH]4)s3)cc2)cc1,100
19,FC(F)c1nc2ccccc2n1-c1nc(N2CCOCC2)nc(N2CCOCC2)n1 [ZSTK-474],99
20,O=C(NCc1ccccc1)c1nn(CCCN2CCC(N3CCCC3)CC2)cc1-c1ccc(Cl)c(Cl)c1,100

row,Compound,Inhibition [%]
1,CCOC(=O)c1c[nH]c2c(sc3cc(OC)ccc32)c1=O,96
2,O=C(Nc1cccc(CN2CCCN(Cc3ccc(O)cc3)CC2)c1)c1cc(F)cc(F)c1.O=C(O)C(F)(F)F,100
3,Cc1noc(C)c1-c1cccc(C(=O)NC2CCN(CCNC(=O)C(c3ccccc3)c3ccccc3)CC2)c1.O=C(O)C(F)(F)F,85
4,CC(C(=O)NC1CCN(c2ccnc(Nc3ccc(F)cc3)n2)C1)c1ccc(Cl)cc1 (stereo not given),95
5,O=C(O)C(F)(F)F.OCC1CCN(Cc2cccc(-c3ccc(-c4nc5cc(F)ccc5[nH]4)cc3)c2)CC1,100
6,COc1ccccc1-c1ccc(C(=O)NCC2CCCN(Cc3cccc(C(F)(F)F)c3)C2)s1.O=C(O)C(F)(F)F (stereo not given),81
7,O=C(Nc1cccc(-c2cccc(-c3nc4cc(C(F)(F)F)ccc4[nH]3)c2)c1)c1cccnc1Cl,95
8,Cc1c2c(nn1-c1ccccc1)C(c1ccccc1)N(c1ccccc1)C2=O (stereo not given),92
9,CCN(CC)/C(=N/C(=N)Nc1ccc(Br)cc1)NCCCCCCN/C(=N\C(=N)Nc1ccc(Br)cc1)N(CC)CC,96
10,Cl.O=C(NCCCCN1CCC(c2ccc3c(c2OCCO)CCCC3)CC1)c1ccc(-c2ccc(C(F)(F)F)cc2)cc1,98
11,CCN(CC)CCNC(=O)c1ccc(NC(=O)c2oc3c(Cl)cccc3c2C)cc1,98
12,COCCCNc1sc(S(=O)(=O)c2ccccc2)nc1S(=O)(=O)c1ccc(C)cc1,84
13,O=C(Nc1cccc(-c2cc3ccccc3[nH]2)c1)C1CCN(Cc2ccccc2O)CC1,95
14,C=CCC(C)n1ncc2c3c(N)nc(N)nc3ccc21 (stereo not given),93
15,COc1ccc(CNC2Cc3ccccc3C2)cc1-c1ccc(OC)c(S(=O)(=O)NCCN2CCCC2)c1.O=C(O)C(F)(F)F,100
16,COC(=O)Nc1cc(C(F)(F)F)ccc1N1CCCC(NS(=O)(=O)c2ccc(C(C)(C)C)cc2)C1 (stereo not given),97
17,CC(C)c1ccc(NC(=O)c2cccc(CN3CCCN(CC4CCCCC4)CC3)c2)cc1.O=C(O)C(F)(F)F,85
18,O=C(NCCN1CCC(c2ncc(-c3ccccc3)o2)CC1)c1ccc(NC(=O)c2ccc(Cl)cc2)cc1,100
19,O=C(O)C(F)(F)F.O=C1CCCN1CCCNCc1ccc(-c2ccc(-c3nc4cc(F)ccc4[nH]3)cc2)cc1,100
20,O=c1c(Br)c(C(F)(F)F)[nH]c2ccc(Oc3ccccc3)cc12,91
